{"source": "ChEMBL document CHEMBL3988442", "about": "“University of Dundee, Small-Polar-MMV Screening Library” (2021)", "note": "About 13,000 (27%) of roughly 48,000 compounds showed an effect of 50% or more. The list shows a part of the results.", "data": [{"system": "Wolbachia pipientis", "assay": "Anti-Wolbachia Cell-Based Screen", "type": "functional", "set-up": "scale not given: in the data most compounds retested in dose-response had high values", "settings": "5 µM", "units": {"Percent Effect": "%"}, "values": [{"smiles": "CCCc1nc(Cn2c(=O)n(C)c3ccccc32)no1", "Percent Effect": -1.157}, {"smiles": "Nc1nc(CNc2nccc(CCC(F)(F)F)n2)cs1", "Percent Effect": 0.6104}, {"smiles": "Nc1cccc(-c2cccc3ccnn23)n1", "Percent Effect": 9.414}, {"smiles": "COC(=O)c1ccc(Cl)c(S(=O)(=O)Nc2ccc(F)c(C(N)=O)c2)c1", "Percent Effect": -0.6488}, {"smiles": "CCc1cnc(CN2CCC(O)(c3cc(OC)cc(OC)c3)CC2)o1", "Percent Effect": -1.491}, {"smiles": "O=C(c1cscn1)N1CCCC(n2cncn2)C1", "note": "(stereo not drawn)", "Percent Effect": 88.79}, {"smiles": "COc1nn(C)c2c1CCCN(C(=O)c1cccc3cccnc13)C2.O=C(O)C(F)(F)F", "Percent Effect": 97.34}, {"smiles": "O=C(Cc1ccsc1)N1CCC(n2nc(-c3ccco3)ccc2=O)CC1", "Percent Effect": -9.761}, {"smiles": "CN(Cc1nncn1C)c1nccc(N2CCC(O)CC2)n1", "Percent Effect": 2.442}, {"smiles": "CCOc1cc(-c2cc(=O)n3c(n2)CCCCC3)ccc1O", "Percent Effect": 95.98}, {"smiles": "Cc1cccc(-n2cc(CN3CCN(C)[C@@H]4CS(=O)(=O)C[C@@H]43)cn2)c1", "Percent Effect": -4.421}, {"smiles": "Cc1cc(-c2nc(-c3cccc(CN4CCOCC4)c3)no2)no1", "Percent Effect": -11.24}, {"smiles": "CC(=O)c1cc(Br)cc(F)c1OCC(=O)NC1CC1", "Percent Effect": 100.7}, {"smiles": "Cc1ccc(C(C(=O)O)N(C)CCCN2CCOCC2)c(C)c1", "note": "(stereo not drawn)", "Percent Effect": -9.259}, {"smiles": "CNC(=O)[C@@H]1[C@@H](OC(=O)Nc2ccccc2)C(=O)N(C)C12CCNCC2", "Percent Effect": 89.46}, {"smiles": "Cc1ccc(N2CCCC(N(C)Cc3ccccn3)C2)nn1", "note": "(stereo not drawn)", "Percent Effect": 1.725}, {"smiles": "COCc1noc(CN2CCCCC2CCc2cccs2)n1", "note": "(stereo not drawn)", "Percent Effect": 103.5}, {"smiles": "COc1ncc(-c2cc(NC3CCCC3)nc3[nH]ccc23)c(OC)n1", "Percent Effect": 5.51}, {"smiles": "N#Cc1ccccc1CN1C[C@@H]2CC[C@H](C1)N(Cc1cscn1)C2=O", "Percent Effect": -11.1}, {"smiles": "CCOC(=O)Cn1cnc2nc3n(c2c1=O)CCC3", "Percent Effect": -20.3}, {"smiles": "Cn1cc(-c2noc(C3(C)CCOCC3)n2)cn1", "Percent Effect": -4.622}, {"smiles": "O=C(NCCc1ccc(F)cc1)NCC(O)c1cccc(F)c1", "note": "(stereo not drawn)", "Percent Effect": 98.05}, {"smiles": "O=C(c1ccco1)N1CCCC2(CN(Cc3ccoc3)CCO2)C1", "note": "(stereo not drawn)", "Percent Effect": -2.684}, {"smiles": "COCCNC(=O)C1CN(Cc2ccsc2)Cc2ccnn2C1", "note": "(stereo not drawn)", "Percent Effect": 3.328}, {"smiles": "O=C(NCCNC(=O)c1scnc1Cl)c1ccccc1", "Percent Effect": -1.754}, {"smiles": "Cn1cc(CN2CCCCC2c2ccc(-c3cccc(Cl)c3)nc2)cn1", "note": "(stereo not drawn)", "Percent Effect": 64.04}, {"smiles": "CCOCC1CN(Cc2ccco2)Cc2nccn2C1.O=C(O)C(F)(F)F", "note": "(stereo not drawn)", "Percent Effect": 99.94}, {"smiles": "CO[C@@H]1CCN(Cc2ccc(C)o2)[C@H]1Cc1ccccc1.O=C(O)C(F)(F)F", "Percent Effect": 10.3}, {"smiles": "c1ccc2c(N3CCOCC3)cnnc2c1", "Percent Effect": 28.28}, {"smiles": "COc1cccc(-n2c(SCC(=O)O)nnc2-c2cn[nH]c2)c1", "Percent Effect": 1.781}, {"smiles": "COCCN1CCC2(CC1)CC(c1cccnc1)CO2.O=C(O)C(F)(F)F", "note": "(stereo not drawn)", "Percent Effect": 117.3}, {"smiles": "COc1cc(OC)cc(N2CCC(NCc3occc3C)C2=O)c1", "note": "(stereo not drawn)", "Percent Effect": -29.36}, {"smiles": "CC1c2ncc(Cn3cccn3)n2CCN1Cc1cccnc1.O=C(O)C(F)(F)F.O=C(O)C(F)(F)F", "note": "(stereo not drawn)", "Percent Effect": 97.64}, {"smiles": "CCc1cnc(N)nc1NCCCN1CCCCC1CO", "note": "(stereo not drawn)", "Percent Effect": 90.38}, {"smiles": "CC(C)N1CCC(NC(=O)NCc2ccccc2)CC1", "Percent Effect": 1.205}, {"smiles": "O=C1Cc2cc(NC(=O)N3CCCN(Cc4cccs4)CC3)ccc2N1", "Percent Effect": -14}, {"smiles": "COC(=O)CCC(=O)N1CCc2nc(C(=O)N3CCCCC3)sc2CC1", "Percent Effect": -23.17}, {"smiles": "CSCc1cccc(S(=O)(=O)N2CCC(C)CC2)c1", "Percent Effect": -3.451}, {"smiles": "Nc1cc(-c2cccs2)nn(CC(=O)N2CCc3ccccc32)c1=O", "Percent Effect": 164.1}, {"smiles": "CN(CC(=O)N1CCCC1c1noc(C2CC2)n1)S(C)(=O)=O", "note": "(stereo not drawn)", "Percent Effect": -4.579}, {"smiles": "CNc1cncc(C2CCCN2Cc2ccccn2)n1", "note": "(stereo not drawn)", "Percent Effect": -6.614}, {"smiles": "O=C(NCCOCC1CC1)Nc1ccc(F)cc1", "Percent Effect": -7.278}, {"smiles": "N#Cc1c(SCCN2CCCCCC2)sc2c(O)cc(O)nc12", "Percent Effect": 100.4}, {"smiles": "CN1CCCN(c2nc3c(cnn3C(C)(C)C)c(=O)[nH]2)CC1", "Percent Effect": -5.062}, {"smiles": "O=C(Nc1ccc(F)cc1F)Nc1c[nH]c(=O)[nH]c1=O", "Percent Effect": -7.625}, {"smiles": "CN(C)c1nccc(C2CN(S(C)(=O)=O)C2)n1", "Percent Effect": 62.66}, {"smiles": "O=C(C1CC2(CCNCC2)CN1)N1CCN(c2ccccc2)CC1", "note": "(stereo not drawn)", "Percent Effect": -0.8952}, {"smiles": "CCC(NC(=O)Nc1ccc(OC)c(C)c1)c1noc(C)n1", "note": "(stereo not drawn)", "Percent Effect": -4.029}, {"smiles": "Cn1c(Cn2ccnc2)nnc1C1CCCN(Cc2ccncc2)C1", "note": "(stereo not drawn)", "Percent Effect": -0.06506}, {"smiles": "CCCN(CCC)S(=O)(=O)N(C)Cc1ccncc1", "Percent Effect": 3.881}, {"smiles": "O=C(COc1ccc(Br)cc1F)Nc1cn[nH]c1", "Percent Effect": -2.369}, {"smiles": "CC(C)OC(=O)N1CCC(c2nnc(Cn3ccnc3)n2C)CC1", "Percent Effect": 96.34}, {"smiles": "CC(C)c1noc(CCC(=O)N(CC2CCOC2)C2CC2)n1", "note": "(stereo not drawn)", "Percent Effect": 6.067}, {"smiles": "O=S(=O)(c1cccnc1)N1CCN(CCn2ccnc2)CC1", "Percent Effect": 2.586}, {"smiles": "O=C(CCCc1ccc(Cl)cc1)N1CCN(C(=O)c2ccc[nH]2)CC1", "Percent Effect": -0.04512}, {"smiles": "CC(C)(O)CCc1cccc(C(=O)NCC2CN(S(C)(=O)=O)CCO2)c1", "note": "(stereo not drawn)", "Percent Effect": -12.96}, {"smiles": "CN(C)[C@@H]1CN(Cc2cccnc2)C[C@H]1c1cn(C)c2ccccc12.Cl", "Percent Effect": 79.34}, {"smiles": "Cc1nc(CN(C)C2CCN(CCC(=O)N3CCOCC3)C2)no1", "note": "(stereo not drawn)", "Percent Effect": 118.2}, {"smiles": "CN(C)c1cncc(-c2ccnc3c2ccn3C)n1", "Percent Effect": -34.59}, {"smiles": "C=Cn1ncc(CN2C[C@@H]3CCCN3C[C@H]2Cc2ccccc2)c1C", "Percent Effect": 116.6}, {"smiles": "C1CC(CN2CC[C@@H]3O[C@@H](c4nnc(C5CC5)o4)C[C@H]3C2)CCO1", "Percent Effect": 104.3}, {"smiles": "COc1ccc2c(C)c(C(=O)N3CCC(NC(C)=O)C3)oc2c1", "note": "(stereo not drawn)", "Percent Effect": 4.828}, {"smiles": "CN(CCNC(=O)Nc1ccn(C)n1)Cc1ccc(F)cc1", "Percent Effect": 87.45}, {"smiles": "CN(C)S(=O)(=O)N1CCCC(c2cccc(Cc3ccc(F)cc3)n2)C1", "note": "(stereo not drawn)", "Percent Effect": 101}, {"smiles": "COCC1CC2(CCN(C(=O)c3ccccc3C)CC2)CN1C(C)C.O=C(O)C(F)(F)F", "note": "(stereo not drawn)", "Percent Effect": 101.7}, {"smiles": "COc1cccc2c1OCC(C(=O)N1CCSCC1)C2", "note": "(stereo not drawn)", "Percent Effect": -0.8492}, {"smiles": "CC(C#N)CSc1ccccc1NCC(=O)Nc1ccccc1", "note": "(stereo not drawn)", "Percent Effect": -8.038}, {"smiles": "Cc1ccc(C(C)NCc2cn(CCC(N)=O)c3ccccc23)cc1C", "note": "(stereo not drawn)", "Percent Effect": -0.5436}, {"smiles": "O=S(=O)(C1CC1)N1CCOC2(COCCN(c3ncccn3)C2)C1", "note": "(stereo not drawn)", "Percent Effect": -6.11}, {"smiles": "O=C(CNc1ccccc1S(=O)(=O)C(F)F)NCc1ccco1", "Percent Effect": 0.5887}, {"smiles": "CCOC(=O)N1CCC(OC)c2ccccc2N(CC(=O)NC)C(=O)C1", "note": "(stereo not drawn)", "Percent Effect": 117.4}, {"smiles": "Cc1cnn(CC2CN(c3ncnc4ccccc34)CCO2)c1", "note": "(stereo not drawn)", "Percent Effect": -26.67}, {"smiles": "C=C1C(C)(C)[C@H]2CC[C@]1(C(=O)N1CCC(n3cc(CO)nn3)CC1)C2", "Percent Effect": 93.63}, {"smiles": "CN(C)C(C(=O)NCC1(Cn2cccn2)CC1)c1ccc(F)cc1", "note": "(stereo not drawn)", "Percent Effect": -7.743}, {"smiles": "Cc1nc(C)n(CC2CCCN(c3ncnc4ccccc34)C2)n1", "note": "(stereo not drawn)", "Percent Effect": 143.5}, {"smiles": "COc1ncnc2c1CCN(c1cc(C(F)(F)F)ncn1)CC2", "Percent Effect": -19.6}, {"smiles": "CCC[C@@H]1CN(C(=O)c2c(F)ccc(OC)c2F)C[C@H]1C(=O)O", "Percent Effect": -8.772}, {"smiles": "CSCC1CCCN1CCc1ccncc1", "note": "(stereo not drawn)", "Percent Effect": 7.935}, {"smiles": "COc1ncccc1C(=O)N1CCC(c2nc3c(C)cccc3[nH]2)CC1", "Percent Effect": -11.64}, {"smiles": "COc1ccc(CN2C[C@H](O)C[C@H]2c2nc(-c3ccccc3)no2)cc1", "Percent Effect": 10.67}, {"smiles": "Cc1cc(C)n(C2CCCN(C(=O)CCOc3cccc(F)c3)C2)n1", "note": "(stereo not drawn)", "Percent Effect": 118.8}, {"smiles": "CN(Cc1nncn1C)C(=O)c1cc(COc2ccccc2)[nH]n1", "Percent Effect": -18.45}, {"smiles": "CCN(C(=O)CNc1cc(C)c(F)cc1C(N)=O)C1CC1", "Percent Effect": -0.2217}, {"smiles": "CN1C(=O)CC(c2ccncc2)C12CCN(c1ncccn1)CC2.O=C(O)C(F)(F)F", "note": "(stereo not drawn)", "Percent Effect": -40.6}, {"smiles": "COc1c(CNCc2ccc(CN(C)C)cc2)c(C)nn1C", "Percent Effect": 4.116}, {"smiles": "COCCO[C@H]1CCN(Cc2cccs2)[C@H]1Cc1cccnc1.O=C(O)C(F)(F)F.O=C(O)C(F)(F)F", "Percent Effect": -0.3476}, {"smiles": "Cn1c(Cn2ccnc2)nnc1C1CCCN(CC(C)(C)C)C1", "note": "(stereo not drawn)", "Percent Effect": -0.4988}, {"smiles": "COc1ccc(C2C3=C(CCCC3=O)Nc3nc(SC)nc(N)c32)cc1", "note": "(stereo not drawn)", "Percent Effect": 12.57}, {"smiles": "CCc1ccc(CN2CCN(c3ccc(C#N)cc3)C(=O)C2)nc1", "Percent Effect": -14.58}, {"smiles": "FC(F)(F)c1nnc2n1CCN(c1nc(C3CC3)ns1)C2", "Percent Effect": 7.167}, {"smiles": "COc1cc(C)nc(N2CCN(C(=O)c3ccc(Cl)o3)CC2)n1", "Percent Effect": 4.762}, {"smiles": "Cc1ccc(C(=O)N(Cc2cccnc2)C[C@@H]2CCC(=O)N2)s1", "Percent Effect": 6.518}, {"smiles": "COCCCS(=O)(=O)N1CCN(c2cccc(O)c2)CC1", "Percent Effect": -6.016}, {"smiles": "CC1(C)Oc2ccc(NC(=O)c3ccc(=O)[nH]n3)cc2O1", "Percent Effect": -5.037}, {"smiles": "Cc1nc2c(c(N3CCC(CCn4cccn4)CC3)n1)CCNCC2", "Percent Effect": 1.957}, {"smiles": "CN(C)c1ncc(-c2cncn2CCc2ccc3c(c2)OCCO3)cn1.Cl", "Percent Effect": 96.16}, {"smiles": "Cc1cccc(Nc2nccnc2C2CCCN2CC(N)=O)n1", "note": "(stereo not drawn)", "Percent Effect": 127.5}, {"smiles": "Cc1noc(C)c1CN(Cc1cccs1)C1CCS(=O)(=O)C1", "note": "(stereo not drawn)", "Percent Effect": 104.9}]}]}
